{"source": "PubChem BioAssay AID493191", "about": "(Broad Institute, 2011)", "note": "About 330 (25%) of roughly 1,300 compounds were called active. The list is a sample of the results. Entries with a potency or affinity are not part of this list. A number with no mark means an inactive call. How the calls were made is not given here."}
{"test": "MALME3 melanoma cell viability loss, dose response, orthogonal assay for MITF inhibitor project, CellTiter-Glo, cherry-picked (AID 493191)", "conditions": "CellTiter-Glo luminescence, 24 h; series mostly up to 35 µM; activity change, negative = inhibition: at the top concentration", "units": {"activity change, negative = inhibition": "%"}}
{"smiles": "Cc1ccc(COc2ccc(C)nc2[N+](=O)[O-])cc1", "activity change, negative = inhibition": 9.51}
{"smiles": "CCc1cc(C=NC2CCCCC2)c(O)s1", "activity change, negative = inhibition": 2.76}
{"smiles": "O=[N+]([O-])c1cc(Cl)cc(/C=N\\Nc2ccccn2)c1O", "activity change, negative = inhibition": -43.7}
{"smiles": "COc1cc2c(c(OC)c1OC)-c1ccc(N(C)CC(OC)OC)c(=O)cc1[C@@H](NC(C)=O)CC2", "activity change, negative = inhibition": 20.4}
{"smiles": "Cc1cc(N2CCOCC2)ccc1/C=C\\[N+](=O)[O-]", "activity change, negative = inhibition": -48.4}
{"smiles": "O=C(Nc1ccc(Cl)cc1)C1C2CCCCC21", "note": "(stereo not drawn)", "activity change, negative = inhibition": -0.186}
{"smiles": "COc1ccc(C(=O)NC(=O)Nc2cc(C)ccn2)cc1", "activity change, negative = inhibition": -25.7}
{"smiles": "N/C(=N\\OC(=O)c1ccccc1)c1ccccn1", "activity change, negative = inhibition": -32.2}
{"smiles": "COCc1cc(C)nc2sc(C(=O)Nc3cccc(OC)c3)c(N)c12", "activity change, negative = inhibition": 6.83}
{"smiles": "Cc1cccc2sc(N(CCCN(C)C)C(=O)c3nc4ccccc4s3)nc12", "activity change, negative = inhibition": -22.2}
{"smiles": "O=[N+]([O-])c1c(NCCCO)cc(Sc2ccc(Cl)cc2)c2nonc12", "activity change, negative = inhibition": -28.4}
{"smiles": "CCC(=O)OCCNc1cc(Sc2nc3ccccc3[nH]2)c2nonc2c1[N+](=O)[O-]", "activity change, negative = inhibition": -44.7}
{"smiles": "CC(=O)OCCCNc1cc(Sc2ccc(Cl)cc2)c2nonc2c1[N+](=O)[O-]", "activity change, negative = inhibition": -45.4}
{"smiles": "O=C(Nc1ccccc1F)c1ccc2c(c1)OCO2", "activity change, negative = inhibition": -14.2}
{"smiles": "COc1cccc(-c2nnc3n2N=C(C(C)(C)C)CS3)c1", "activity change, negative = inhibition": 1.74}
{"smiles": "Cc1ccc(C2=NN(C(=O)CCl)C(c3cccs3)C2)o1", "note": "(stereo not drawn)", "activity change, negative = inhibition": -27.1}
{"smiles": "C=C1C(=O)C=C[C@]2(C)C[C@@H]3OC(=O)[C@](C)(O)[C@H]3C[C@@H]12", "activity change, negative = inhibition": -38.6}
{"smiles": "CNc1oc(/C=C/c2cccc(OC)c2)nc1C#N", "activity change, negative = inhibition": -4.03}
{"smiles": "CCCN1C(=O)c2ccc(C(=O)Nc3cc(C)ccc3O)cc2C1=O", "activity change, negative = inhibition": -17.9}
{"smiles": "NNC(=O)c1cc2ccccc2cc1O", "activity change, negative = inhibition": -15}
{"smiles": "Cn1c(=O)c([N+](=O)[O-])c(-n2ccnc2)c2ccccc21", "activity change, negative = inhibition": 3.26}
{"smiles": "CCn1c(=O)c(C(=O)NCc2ccccc2Cl)c(O)c2ccccc21", "activity change, negative = inhibition": -5.21}
{"smiles": "COc1cc([N+](=O)[O-])cc(/C=N/NC(=O)c2ccc(NC(=O)c3ccc(C)cc3)cc2)c1O", "activity change, negative = inhibition": -29.5}
{"smiles": "CCOc1cc(NC(=O)CCl)c(OCC)cc1NC(=O)CCl", "activity change, negative = inhibition": -11.9}
{"smiles": "O=C(O)c1cccc(NC(=S)N/N=C/c2ccccn2)c1", "activity change, negative = inhibition": 0.21}
{"smiles": "O=C(NC1CCCCC1)C(c1cccnc1)N(C(=O)CCl)c1ccc(F)cc1", "note": "(stereo not drawn)", "activity change, negative = inhibition": -45.1}
{"smiles": "COc1cc2c(cc1OC)C(C)N(S(=O)(=O)c1cnc(Cl)c(Cl)c1)CC2", "note": "(stereo not drawn)", "activity change, negative = inhibition": -24.5}
{"smiles": "COc1cc(CN2CCC(C(N)=O)CC2)ccc1OCc1ccccc1", "activity change, negative = inhibition": -2.67}
{"smiles": "Cc1cc(C)c(C#N)c(SCc2nnc(-c3ccccc3)o2)n1", "activity change, negative = inhibition": 6.74}
{"smiles": "O=C(NC1CCCCC1)c1cc2cc(Br)ccc2o1", "activity change, negative = inhibition": 8.76}
{"smiles": "COc1cc2c(c(OC)c1OC)-c1ccc(OC)c(=O)cc1C(NC(C)=O)CC2", "note": "(stereo not drawn)", "activity change, negative = inhibition": 7.87}
{"smiles": "O=C(C[n+]1cc(-c2ccc(F)cc2)n2c1CCC2)c1cccs1", "activity change, negative = inhibition": 8.22}
{"smiles": "Cc1nc(SCC(=O)Nc2ccc(CN3CCCC3)cc2)c2c(C)c(C)sc2n1", "activity change, negative = inhibition": -48.9}
{"smiles": "O=C(CCl)Nc1ccc(Sc2ccc(NC(=O)CCl)cc2)cc1", "activity change, negative = inhibition": -7.9}
{"smiles": "Cc1ccc2cc(NC(=O)Cc3ccccc3)ccc2n1", "activity change, negative = inhibition": -6.29}
{"smiles": "Cc1cccc(OCC(=O)Nc2cccc(O)c2)c1", "activity change, negative = inhibition": 4.34}
{"smiles": "O=C(CCl)Nc1ccc(-c2ccccc2)cc1", "activity change, negative = inhibition": -37.2}
{"smiles": "COc1cccc(NC(=O)c2cc3ccccc3cc2OC)c1", "activity change, negative = inhibition": -22.4}
{"smiles": "COc1ccc(-c2cc(-c3ccc(OC)c(OC)c3)n[nH]2)c(O)c1", "activity change, negative = inhibition": 2.12}
{"smiles": "CCCOC(=O)c1ccc(NC(=O)C2CCCO2)cc1", "note": "(stereo not drawn)", "activity change, negative = inhibition": 11.7}
{"smiles": "CC1=NC(=O)C(N=Nc2cccc(C(=O)O)c2)N1c1ccccc1", "note": "(stereo not drawn)", "activity change, negative = inhibition": 2.56}
{"smiles": "Cc1ccc(-c2c[n+](Cc3ccc(Cl)c(Cl)c3)c3n2CCC3)cc1", "activity change, negative = inhibition": -44.3}
{"smiles": "Cc1oc(=O)c(NC(=O)c2ccccc2)cc1C(=O)c1ccccc1", "activity change, negative = inhibition": 2.83}
{"smiles": "Cc1cc(C)c2nc3nc(C)cc(C)c3c(N)c2c1", "activity change, negative = inhibition": -10.5}
{"smiles": "Cc1cc(C)c2c(N)c(C(=O)N/N=C/c3ccccc3)sc2n1", "activity change, negative = inhibition": 7.24}
{"smiles": "Cn1nnnc1Sc1ncnc2scc(-c3ccsc3)c12", "activity change, negative = inhibition": -2.32}
{"smiles": "Cn1nnnc1Sc1ncnc2scc(-c3ccc(F)cc3)c12", "activity change, negative = inhibition": -30.6}
{"smiles": "O=C(O)c1ccc(N/N=C/c2ccc(OC(=O)c3cccc(Cl)c3)cc2)cc1", "activity change, negative = inhibition": 4.66}
{"smiles": "COc1ccccc1N1CCN(/N=C/c2cccc(Cl)c2)CC1", "activity change, negative = inhibition": 0.195}
{"smiles": "CC(Oc1ccccc1)C(=O)Nc1nc(-c2ccccn2)cs1", "note": "(stereo not drawn)", "activity change, negative = inhibition": -20}
{"smiles": "O=C(Nc1nc(-c2ccccn2)cs1)c1ccccc1-n1cnnn1", "activity change, negative = inhibition": -19.8}
{"smiles": "COc1ccc(C(=O)/C=C/Nc2ccccn2)cc1", "activity change, negative = inhibition": -25.4}
{"smiles": "Cc1nc2ccc(NC(=O)c3ccco3)cc2nc1C", "activity change, negative = inhibition": 14.5}
{"smiles": "Cc1cc(C(=O)Nc2cccc(C(=O)O)c2)oc1C", "activity change, negative = inhibition": -4.21}
{"smiles": "O=C(Nc1ccc2nn(-c3ccccc3)nc2c1)c1ccco1", "activity change, negative = inhibition": 6.65}
{"smiles": "Cc1cccc(NC(=O)c2ccc([N+](=O)[O-])o2)c1C", "activity change, negative = inhibition": -47.8}
{"smiles": "COc1ccc(C(=O)Nc2ccc3c(c2)OCCO3)cc1Br", "activity change, negative = inhibition": -6.9}
{"smiles": "CC(C)[C@H](NC(=O)OC(C)(C)C)c1nnc(S(=O)(=O)Cc2c(F)cccc2Cl)o1", "activity change, negative = inhibition": -37.9}
